Structures are written as SMILES. For some of these results: Potency and affinity values are given separately.

What all share (design): scale not given: direction of the effect not stated beside the values
Assay [1] addresses Protein translocase subunit SecA (Escherichia coli (strain K12)) (UniProt P10408). The assay can be described thus: Assay to Identify E. coli SecA ATPase Inhibitors. It counts as functional. Particulars: 30 µM.
The target in assay [2] is T1, Ubiquitin-activating enzyme e1, putative (Leishmania donovani (strain BPK282A1)) (UniProt E9BSI1).
T1 sequence (whole entry): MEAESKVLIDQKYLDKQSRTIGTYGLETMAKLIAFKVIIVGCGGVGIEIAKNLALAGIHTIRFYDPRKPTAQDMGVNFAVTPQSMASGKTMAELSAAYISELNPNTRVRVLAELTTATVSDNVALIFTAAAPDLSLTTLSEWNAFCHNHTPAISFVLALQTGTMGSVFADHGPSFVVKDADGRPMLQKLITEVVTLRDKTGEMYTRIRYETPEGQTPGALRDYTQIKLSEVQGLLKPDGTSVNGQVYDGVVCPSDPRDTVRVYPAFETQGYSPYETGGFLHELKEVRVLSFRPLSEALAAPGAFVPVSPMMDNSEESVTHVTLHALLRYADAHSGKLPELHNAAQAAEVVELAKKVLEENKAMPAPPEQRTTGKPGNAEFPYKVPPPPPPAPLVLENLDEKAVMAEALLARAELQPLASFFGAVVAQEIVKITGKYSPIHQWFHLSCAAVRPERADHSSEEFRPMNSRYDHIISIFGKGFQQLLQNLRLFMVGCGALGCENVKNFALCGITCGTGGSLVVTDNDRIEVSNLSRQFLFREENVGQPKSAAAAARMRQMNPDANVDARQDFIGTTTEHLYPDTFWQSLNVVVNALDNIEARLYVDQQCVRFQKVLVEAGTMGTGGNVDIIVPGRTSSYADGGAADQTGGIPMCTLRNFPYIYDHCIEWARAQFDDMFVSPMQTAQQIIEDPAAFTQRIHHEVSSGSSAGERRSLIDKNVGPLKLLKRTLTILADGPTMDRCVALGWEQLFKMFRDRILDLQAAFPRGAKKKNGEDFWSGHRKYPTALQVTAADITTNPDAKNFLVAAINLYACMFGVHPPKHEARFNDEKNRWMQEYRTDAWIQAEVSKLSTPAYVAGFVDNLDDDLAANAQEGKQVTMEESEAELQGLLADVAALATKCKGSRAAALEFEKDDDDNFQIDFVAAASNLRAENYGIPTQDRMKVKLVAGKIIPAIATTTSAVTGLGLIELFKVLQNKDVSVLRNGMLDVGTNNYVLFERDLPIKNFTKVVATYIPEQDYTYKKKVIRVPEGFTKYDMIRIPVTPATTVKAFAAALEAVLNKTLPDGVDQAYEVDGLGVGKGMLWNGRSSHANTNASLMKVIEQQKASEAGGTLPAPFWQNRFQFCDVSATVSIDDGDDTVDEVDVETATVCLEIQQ
The assay can be described thus: Leishmania donovani Ubiquitin Activating Enzyme (LdE1). Particulars: 30 µM. It counts as functional.

Assay [3] deals with AMP-activated protein kinase, AMPK (Homo sapiens) (UniProt P54646+O43741+P54619+Q9UGJ0+Q9Y478+Q13131+Q9UGI9). As to the kind of experiment: AMP-dependent Kinase enzyme assay. An in vitro enzyme assay that detects ADP turnover that is directly proportional to AMPK activity. This uses naive AMPK that is activated during the assay with MK-8722. It counts as functional. The note with it: 30 µM.

Assay [4] addresses Sialic acid-binding Ig-like lectin 9 (Homo sapiens) (UniProt Q9Y336). As to the kind of experiment: Hs-Siglec9 ALPHAscreen SOP 20170721. Particulars: 10 µM. (In Alpha technology, singlet oxygen from a donor bead excites a nearby acceptor bead.)
Another assay relates to Trypanosoma cruzi. The assay can be described thus: Trypanosoma cruzi phosphomannomutase and mannose-1-phosphate guanylyltransferase assay. It counts as functional. The note with it: 10 µM.
Assay [5] concerns the target T2, Arginase-2, mitochondrial (Homo sapiens) (UniProt P78540).
T2 sequence (whole entry): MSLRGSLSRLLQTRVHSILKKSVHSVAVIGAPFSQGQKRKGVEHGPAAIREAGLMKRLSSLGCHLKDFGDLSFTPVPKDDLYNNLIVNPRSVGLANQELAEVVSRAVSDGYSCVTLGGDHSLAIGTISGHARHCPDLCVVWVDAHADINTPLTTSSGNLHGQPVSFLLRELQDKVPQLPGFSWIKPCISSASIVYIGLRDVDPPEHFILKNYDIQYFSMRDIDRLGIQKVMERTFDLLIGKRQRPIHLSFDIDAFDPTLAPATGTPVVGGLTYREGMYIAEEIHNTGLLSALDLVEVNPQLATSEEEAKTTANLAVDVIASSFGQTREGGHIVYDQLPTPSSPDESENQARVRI
As to the kind of experiment: in vitro enzyme assay to detect the production of urea directly proportional to the activity of Arginase II. Note: in the data most compounds retested in dose-response had high values. The assay is classed as functional. Particulars: 33.3 µM.

In assay [6] the target is T3, Proteasome subunit beta (Trypanosoma cruzi) (UniProt O96673).
T3 sequence (whole entry): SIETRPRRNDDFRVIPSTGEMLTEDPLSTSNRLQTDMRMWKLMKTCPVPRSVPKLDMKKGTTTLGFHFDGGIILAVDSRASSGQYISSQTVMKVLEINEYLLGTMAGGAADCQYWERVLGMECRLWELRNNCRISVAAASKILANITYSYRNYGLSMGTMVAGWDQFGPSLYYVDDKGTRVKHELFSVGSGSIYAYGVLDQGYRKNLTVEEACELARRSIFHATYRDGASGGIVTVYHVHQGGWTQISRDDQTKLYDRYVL
The assay can be described thus: Trypanosoma cruzi proteasome chymotrypsin-like activity (TcProtChymo) assay. Note: in the data most compounds retested in dose-response had high values. It counts as functional. Particulars: 9.37 µM.

For the next assay, the species on record is Homo sapiens. The assay can be described thus: To identify inhibition of the IFN signalling (Jak-Stat) pathway via expression of an eGFP reporter gene under the control of an IFN-stimulated response element (ISRE) containing MxA promoter. The assay is classed as functional. Particulars: 30 µM. (In general: A reporter such as luciferase makes a cellular process visible.)

The target in assay [7] is T4, Tyrosyl-tRNA synthetase, putative (Trypanosoma cruzi (strain CL Brener)) (UniProt Q4DSP6).
T4 sequence (whole entry): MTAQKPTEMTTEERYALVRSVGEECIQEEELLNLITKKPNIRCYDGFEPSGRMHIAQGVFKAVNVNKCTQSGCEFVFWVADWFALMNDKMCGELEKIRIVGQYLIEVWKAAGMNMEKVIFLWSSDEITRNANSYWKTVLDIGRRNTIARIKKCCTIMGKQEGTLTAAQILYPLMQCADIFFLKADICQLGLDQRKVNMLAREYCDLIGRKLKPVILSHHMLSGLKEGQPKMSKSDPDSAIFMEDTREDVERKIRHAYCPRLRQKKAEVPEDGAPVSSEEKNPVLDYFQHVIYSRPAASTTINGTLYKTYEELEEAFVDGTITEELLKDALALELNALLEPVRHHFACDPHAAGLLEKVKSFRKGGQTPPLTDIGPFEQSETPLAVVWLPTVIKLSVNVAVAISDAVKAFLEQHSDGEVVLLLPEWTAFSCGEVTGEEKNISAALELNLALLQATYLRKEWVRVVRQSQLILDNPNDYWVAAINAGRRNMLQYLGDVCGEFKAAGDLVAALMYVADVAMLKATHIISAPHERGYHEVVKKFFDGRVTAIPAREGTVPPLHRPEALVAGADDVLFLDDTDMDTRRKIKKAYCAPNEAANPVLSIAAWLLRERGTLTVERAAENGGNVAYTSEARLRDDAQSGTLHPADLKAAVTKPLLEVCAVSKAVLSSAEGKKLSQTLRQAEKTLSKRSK
As to the kind of experiment: Trypanosoma cruzi tyrosyl tRNA synthetase (TcYRS) _High Tyrosine SOP. Note: in the data most compounds retested in dose-response had high values. It counts as functional. Particulars: 30 µM.

Assay [8] addresses T4, Tyrosyl-tRNA synthetase, putative (Trypanosoma cruzi (strain CL Brener)). The assay can be described thus: Trypanosoma cruzi tyrosyl tRNA synthetase (TcYRS) SOP. The note with it: 30 µM. It counts as functional.
Assay [9] concerns the target Chromo domain-containing protein 1 (Saccharomyces cerevisiae (strain ATCC 204508 / S288c) (Baker's yeast)) (UniProt P32657). The assay can be described thus: ScCHD-1 Enzyme Inhibition Assay. Note: in the data most compounds retested in dose-response had high values. The assay is classed as functional. Particulars: 30 µM.

Sequence of Sialic acid-binding Ig-like lectin 9 (Homo sapiens) (Q9Y336 whole entry): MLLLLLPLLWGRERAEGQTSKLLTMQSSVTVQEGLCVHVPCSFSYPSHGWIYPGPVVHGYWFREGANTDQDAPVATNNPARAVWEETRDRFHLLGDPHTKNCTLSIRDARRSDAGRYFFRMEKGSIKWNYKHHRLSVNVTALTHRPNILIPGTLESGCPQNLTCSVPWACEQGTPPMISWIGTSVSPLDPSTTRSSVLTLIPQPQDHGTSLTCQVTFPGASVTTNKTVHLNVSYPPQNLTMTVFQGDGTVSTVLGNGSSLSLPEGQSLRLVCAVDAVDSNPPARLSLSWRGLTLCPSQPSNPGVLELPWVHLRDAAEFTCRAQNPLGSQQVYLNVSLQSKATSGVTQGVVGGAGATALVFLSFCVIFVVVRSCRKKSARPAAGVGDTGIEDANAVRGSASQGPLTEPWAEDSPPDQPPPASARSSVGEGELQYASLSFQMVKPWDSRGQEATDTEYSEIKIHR
Sequence of Chromo domain-containing protein 1 (Saccharomyces cerevisiae (strain ATCC 204508 / S288c) (Baker's yeast)) (P32657 whole entry, the tested form may be a part): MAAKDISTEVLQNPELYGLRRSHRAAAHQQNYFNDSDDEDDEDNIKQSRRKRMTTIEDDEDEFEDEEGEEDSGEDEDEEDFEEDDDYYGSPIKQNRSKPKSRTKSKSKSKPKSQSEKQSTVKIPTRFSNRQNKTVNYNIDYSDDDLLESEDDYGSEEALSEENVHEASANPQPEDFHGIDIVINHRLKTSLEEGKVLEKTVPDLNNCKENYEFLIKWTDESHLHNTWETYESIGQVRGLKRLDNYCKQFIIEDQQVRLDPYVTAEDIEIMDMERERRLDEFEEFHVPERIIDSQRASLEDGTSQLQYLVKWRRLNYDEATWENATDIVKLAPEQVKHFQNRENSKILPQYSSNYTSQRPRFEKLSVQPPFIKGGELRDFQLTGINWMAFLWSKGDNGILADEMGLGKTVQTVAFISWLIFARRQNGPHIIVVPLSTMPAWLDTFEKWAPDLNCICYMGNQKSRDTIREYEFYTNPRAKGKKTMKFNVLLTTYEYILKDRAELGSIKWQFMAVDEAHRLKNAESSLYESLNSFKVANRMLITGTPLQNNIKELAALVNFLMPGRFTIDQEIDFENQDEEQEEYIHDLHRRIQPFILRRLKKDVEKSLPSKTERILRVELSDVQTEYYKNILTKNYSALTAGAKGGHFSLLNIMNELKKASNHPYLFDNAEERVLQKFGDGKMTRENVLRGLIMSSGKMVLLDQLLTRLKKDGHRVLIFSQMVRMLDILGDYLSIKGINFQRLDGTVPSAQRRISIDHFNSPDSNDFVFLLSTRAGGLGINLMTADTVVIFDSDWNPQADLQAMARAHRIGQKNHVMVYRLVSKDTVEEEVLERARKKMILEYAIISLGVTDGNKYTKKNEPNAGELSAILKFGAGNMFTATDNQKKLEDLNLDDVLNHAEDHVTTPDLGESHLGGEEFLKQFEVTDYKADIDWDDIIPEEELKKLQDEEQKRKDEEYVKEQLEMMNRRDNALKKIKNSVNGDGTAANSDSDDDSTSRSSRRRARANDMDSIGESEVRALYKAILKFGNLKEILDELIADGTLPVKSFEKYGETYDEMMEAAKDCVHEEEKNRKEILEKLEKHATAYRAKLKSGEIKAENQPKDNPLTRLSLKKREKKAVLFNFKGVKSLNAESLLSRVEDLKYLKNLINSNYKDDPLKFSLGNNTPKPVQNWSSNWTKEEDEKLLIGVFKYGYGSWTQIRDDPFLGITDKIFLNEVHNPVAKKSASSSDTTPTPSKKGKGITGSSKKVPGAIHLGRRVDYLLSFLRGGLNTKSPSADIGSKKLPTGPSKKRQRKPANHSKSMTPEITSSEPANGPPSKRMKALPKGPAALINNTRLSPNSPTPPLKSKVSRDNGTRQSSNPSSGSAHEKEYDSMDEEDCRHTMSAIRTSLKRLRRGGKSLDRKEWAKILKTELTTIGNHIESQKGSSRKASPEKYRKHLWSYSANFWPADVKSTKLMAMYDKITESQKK
Sequence of Protein translocase subunit SecA (Escherichia coli (strain K12)) (P10408 whole entry): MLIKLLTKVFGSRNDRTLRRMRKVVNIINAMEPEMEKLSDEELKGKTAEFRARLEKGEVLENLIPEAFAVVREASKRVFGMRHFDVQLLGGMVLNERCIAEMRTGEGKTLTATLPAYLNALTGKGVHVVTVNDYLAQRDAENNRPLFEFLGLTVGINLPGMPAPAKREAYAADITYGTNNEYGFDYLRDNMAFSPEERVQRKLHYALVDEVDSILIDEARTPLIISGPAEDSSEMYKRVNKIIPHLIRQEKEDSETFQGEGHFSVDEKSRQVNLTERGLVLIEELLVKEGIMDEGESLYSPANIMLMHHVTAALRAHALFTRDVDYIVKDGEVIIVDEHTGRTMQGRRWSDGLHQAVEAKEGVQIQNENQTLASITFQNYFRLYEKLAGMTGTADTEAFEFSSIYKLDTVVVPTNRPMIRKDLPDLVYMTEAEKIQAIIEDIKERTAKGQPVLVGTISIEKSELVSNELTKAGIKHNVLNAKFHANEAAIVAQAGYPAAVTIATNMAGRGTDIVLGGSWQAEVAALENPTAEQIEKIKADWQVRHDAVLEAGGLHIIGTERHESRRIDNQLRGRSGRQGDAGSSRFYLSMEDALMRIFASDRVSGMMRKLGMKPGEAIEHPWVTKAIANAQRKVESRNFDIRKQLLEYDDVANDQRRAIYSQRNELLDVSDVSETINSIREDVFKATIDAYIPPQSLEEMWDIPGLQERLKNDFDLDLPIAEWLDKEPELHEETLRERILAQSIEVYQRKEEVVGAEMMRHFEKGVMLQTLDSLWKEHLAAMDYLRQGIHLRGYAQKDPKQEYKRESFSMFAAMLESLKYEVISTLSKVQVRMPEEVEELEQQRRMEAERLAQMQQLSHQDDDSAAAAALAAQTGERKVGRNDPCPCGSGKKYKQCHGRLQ

Take `c1cnn(-c2ccc(CN3CCOC(Cn4cncn4)C3)cc2)c1` (stereo not drawn): the Percent Effect was -2.23% in assay [1]; 12.7% in [2]; 0.7% in assay [3]; 6.36% in assay [4]; 2.74% with Trypanosoma cruzi; 1.52% in assay [5]. In addition, the Percent Effect in [6] was -2.21%; in the assay listed under Homo sapiens, -11.6%; in [7] it was 7.39%; in assay [8], 13.9%; in [9] it was -8.36%.
Take `COCCO[C@@H]1CCN(C(=O)c2ccc(C)o2)[C@@H]1Cc1cccnc1`: the Percent Effect was -5.36% in assay [1]; 0% in assay [2]; 9.87% in assay [3]; -4.82% in [4]; -3.91% with Trypanosoma cruzi; 4.17% in assay [5]. The Percent Effect in [6] is 8.03%; in the assay listed under Homo sapiens, 2.29%; in [7], 5.94%; in assay [8], 8.54%; in assay [9] it was -1.12%.
In the case of `Cc1cc(C(=O)NCc2cccnc2OC(C)C)no1`, the Percent Effect in assay [1] is -2.03%; in [2] it was 8.11%; in assay [3], -0.722%; in assay [4], 4.58%; in the assay with Trypanosoma cruzi, -5.19%; in [5], 4.41%. Also, the Percent Effect is 3.42% in assay [6]; 27.8% in the assay listed under Homo sapiens; 6.4% in assay [7]; 13.6% in assay [8]; -0.257% in [9].
As for `CC(C)(O)C1CCN(C(=O)Nc2nc(-c3ccccc3)ns2)CC1`, the Percent Effect was -2.39% in [1]; 2.7% in assay [2]; -2.64% in assay [3]; 7.48% in assay [4]; 2.25% in the assay on Trypanosoma cruzi; 18.6% in [5]. In addition, the Percent Effect in [6] is 18.8%; in the assay listed under Homo sapiens, 55.5%; in assay [7] it was 1.07%; in [8], 3.7%; in assay [9], -3.52%.
`COc1c(C2CCCN2C(=O)c2ccc3cc[nH]c3c2)c(C)nn1C` (stereo not drawn): the Percent Effect was -4% in [1]; 18.2% in [2]; 1.47% in assay [3]; -0.102% in assay [4]; 7.93% with Trypanosoma cruzi; -4.42% in assay [5]. Moreover, the Percent Effect in [6] is 7.68%; in the assay listed under Homo sapiens, 3.62%; in assay [7] it was 4.76%; in assay [8] it was 14.1%; in assay [9] it was -21.5%.
`N#Cc1ccc(NCCNc2ccc(C(F)(F)F)cn2)nc1`: the Percent Effect in assay [1] is -2.89%; in [2], 7.89%; in assay [3], 4.53%; in assay [4], 10.9%; in the assay with Trypanosoma cruzi, 3.01%; in [5], -1.53%. For the same molecule, the Percent Effect in [6] stood at 10.7%; in the assay filed under Homo sapiens, 104%; in assay [7], 8.33%; in assay [8] it was 24.4%; in [9], 2.5%.
Consider `CNC(=O)NC(=O)Cn1cc(-c2ccccc2)cn1`, for which the Percent Effect in assay [1] was -4.72%; in [2], 6.33%; in assay [3] it was 12.6%; in assay [4] it was 5.24%; in the assay with Trypanosoma cruzi it was -5.03%; in [5], -1.07%. The Percent Effect in [6] is 8.23%; in the assay listed under Homo sapiens, 17.1%; in assay [7], 2.08%; in assay [8], 10.1%; in assay [9], -4.57%.
Take `CCCOc1cc(CNC(=O)Nc2cccnc2N2CCCC2)ccn1`: the Percent Effect in assay [1] was -1.55%; in assay [2] it was -2.7%; in assay [3], -14.8%; in assay [4], 5.9%; in the assay with Trypanosoma cruzi, -1.04%; in assay [5], 4.81%. Besides, the Percent Effect in assay [6] was 5.77%; in the assay listed under Homo sapiens, 6.16%; in assay [7], -0.493%; in assay [8], 3.7%; in assay [9], -5.59%.
